# Test results as given in the supplement of paper PMC8728848.
# This excerpt belongs to a sample that is enriched for the strongest signals.
# B1: MpL2 (Macrolepiota procera) (protein)
# chain: MSTQVSSGQTYKITNVKAGTVIDLSGEDNKSIIGYPYHSGKNQQWTFNWTGKAWTLRSASSGSYLGIEGTPADGTRLVAVNDPFEWHIWRDEANENAFRIFVPFTNYNLRLSGYGDTTPGTPVQLWWTWEGLHQTWTIDRP
# Legend:
# Assay in all cases: glycan array binding signal (z-score within array); higher = stronger binding
# Settings in all cases: glycan notation: IUPAC condensed, linker removed; mutation: D109R
# [1] = target: Fuc(a1-2)Gal(b1-3)GlcNAc(b1-3)Gal(b1-4)Glc
# Summary of the method: (§1)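 Columns mapping to the same glycan were averaged after glycan names were converted to IUPAC-condensed notation. The data come from 3228 arrays in the Consortium for Functional Glycomics database, limited to those with an available protein sequence. Binding is reported as a within-array Z-score averaged across arrays of one protein sequence and across linkers.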
# [2] = target: Fuc(a1-2)Gal(b1-3)[Fuc(a1-4)]GlcNAc(b1-3)[Gal(b1-4)GlcNAc(b1-6)]Gal(b1-4)Glc
# Summary of the method: as §1
# [3] = target: Fuc(a1-2)Gal6S(b1-3)GlcNAc6S
# Summary of the method: as §1
# [4] = target: Fuc(a1-2)Gal6S(b1-4)Glc6S
# Summary of the method: as §1
# [5] = target: Fuc(a1-2)[Gal(a1-3)]Gal(b1-3)GlcNAc(b1-3)GalNAc
# Summary of the method: as §1
# [6] = target: Fuc(a1-2)[Gal(a1-3)]Gal(b1-4)GlcNAc(b1-3)GalNAc
# Summary of the method: as §1
# [7] = target: Fuc(a1-2)[GalNAc(b1-3)]Gal
# Summary of the method: as §1
# [8] = target: Fuc(a1-3)[Gal3S(b1-4)]GlcNAc6S
# Summary of the method: as §1
# Gal(a1-3)Gal(b1-4)GlcNAc = target: Gal(a1-3)Gal(b1-4)GlcNAc
# Summary of the method: as §1
# Gal(a1-4)Gal(b1-4)GlcNAc = target: Gal(a1-4)Gal(b1-4)GlcNAc
# Summary of the method: as §1
# Gal(b1-3)Gal(b1-4)GlcNAc = target: Gal(b1-3)Gal(b1-4)GlcNAc
# Summary of the method: as §1
# Gal(b1-3)GalNAc = target: Gal(b1-3)GalNAc
# Summary of the method: as §1
# [9] = target: Gal(b1-3)GalNAc(a1-3)[Fuc(a1-2)]Gal(b1-4)GlcNAc
# Summary of the method: as §1
# [10] = target: Gal(b1-3)GlcNAc(a1-6)Gal(b1-4)GlcNAc
# Summary of the method: as §1
# [11] = target: Gal(b1-3)GlcNAc(b1-2)[Gal(b1-3)GlcNAc(b1-6)]Man(a1-6)[Gal(b1-3)GlcNAc(b1-2)Man(a1-3)]Man(b1-4)GlcNAc(b1-4)GlcNAc
# Summary of the method: as §1
# [12] = target: Gal(b1-3)GlcNAc(b1-3)Gal(b1-4)GlcNAc(b1-6)[Gal(b1-3)GlcNAc(b1-3)]Gal(b1-4)Glc
# Summary of the method: as §1
# [13] = target: Gal(b1-3)[Fuc(a1-4)]GlcNAc
# Summary of the method: as §1
# Gal(b1-4)Glc = target: Gal(b1-4)Glc
# Summary of the method: as §1
# [14] = target: Gal(b1-4)GlcNAc(a1-6)Gal(b1-4)GlcNAc
# Summary of the method: as §1
# [15] = target: Gal(b1-4)GlcNAc(b1-2)Man(a1-3)[GlcNAc(b1-2)Man(a1-6)]Man(b1-4)GlcNAc(b1-4)GlcNAc
# Summary of the method: as §1
# [16] = target: Gal(b1-4)GlcNAc(b1-3)Gal(b1-4)GlcNAc(b1-2)[Gal(b1-4)GlcNAc(b1-3)Gal(b1-4)GlcNAc(b1-6)]Man(a1-6)[Gal(b1-4)GlcNAc(b1-3)Gal(b1-4)GlcNAc(b1-2)Man(a1-3)]Man(b1-4)GlcNAc(b1-4)[Fuc(a1-6)]GlcNAc
# Summary of the method: as §1
# [17] = target: Gal(b1-4)GlcNAc(b1-3)Gal(b1-4)GlcNAc(b1-3)Gal(b1-4)GlcNAc(b1-2)[Gal(b1-4)GlcNAc(b1-3)Gal(b1-4)GlcNAc(b1-3)Gal(b1-4)GlcNAc(b1-6)]Man(a1-6)[Gal(b1-4)GlcNAc(b1-3)Gal(b1-4)GlcNAc(b1-3)Gal(b1-4)GlcNAc(b1-2)Man(a1-3)]Man(b1-4)GlcNAc(b1-4)[Fuc(a1-6)]GlcNAc
# Summary of the method: as §1
# [18] = target: Gal(b1-4)GlcNAc(b1-3)Gal(b1-4)GlcNAc(b1-3)Gal(b1-4)GlcNAc(b1-3)Gal(b1-4)GlcNAc(b1-2)Man(a1-3)[Gal(b1-4)GlcNAc(b1-3)Gal(b1-4)GlcNAc(b1-3)Gal(b1-4)GlcNAc(b1-3)Gal(b1-4)GlcNAc(b1-2)Man(a1-6)]Man(b1-4)GlcNAc(b1-4)GlcNAc
# Summary of the method: as §1
# [19] = target: Gal(b1-4)GlcNAc(b1-3)Gal(b1-4)GlcNAc(b1-3)Gal(b1-4)GlcNAc(b1-3)Gal(b1-4)GlcNAc(b1-2)[Gal(b1-4)GlcNAc(b1-3)Gal(b1-4)GlcNAc(b1-3)Gal(b1-4)GlcNAc(b1-3)Gal(b1-4)GlcNAc(b1-6)]Man(a1-6)[Gal(b1-4)GlcNAc(b1-3)Gal(b1-4)GlcNAc(b1-3)Gal(b1-4)GlcNAc(b1-3)Gal(b1-4)GlcNAc(b1-2)Man(a1-3)]Man(b1-4)GlcNAc(b1-4)[Fuc(a1-6)]GlcNAc
# Summary of the method: as §1
# [20] = target: Gal(b1-4)GlcNAc(b1-3)Gal(b1-4)GlcNAc(b1-3)Gal(b1-4)GlcNAc(b1-3)Gal(b1-4)GlcNAc(b1-3)Gal(b1-4)GlcNAc(b1-2)Man(a1-3)[Gal(b1-4)GlcNAc(b1-3)Gal(b1-4)GlcNAc(b1-3)Gal(b1-4)GlcNAc(b1-3)Gal(b1-4)GlcNAc(b1-3)Gal(b1-4)GlcNAc(b1-2)Man(a1-6)]Man(b1-4)GlcNAc(b1-4)GlcNAc
# Summary of the method: as §1
# [21] = target: Gal(b1-4)GlcNAc(b1-3)Gal(b1-4)GlcNAc(b1-3)Gal(b1-4)GlcNAc(b1-3)Gal(b1-4)GlcNAc(b1-3)Gal(b1-4)GlcNAc(b1-2)[Gal(b1-4)GlcNAc(b1-3)Gal(b1-4)GlcNAc(b1-3)Gal(b1-4)GlcNAc(b1-3)Gal(b1-4)GlcNAc(b1-3)Gal(b1-4)GlcNAc(b1-6)]Man(a1-6)[Gal(b1-4)GlcNAc(b1-3)Gal(b1-4)GlcNAc(b1-3)Gal(b1-4)GlcNAc(b1-3)Gal(b1-4)GlcNAc(b1-3)Gal(b1-4)GlcNAc(b1-2)Man(a1-3)]Man(b1-4)GlcNAc(b1-4)[Fuc(a1-6)]GlcNAc
# Summary of the method: as §1
# Gal3S(b1-3)GlcNAc = target: Gal3S(b1-3)GlcNAc
# Summary of the method: as §1
# Gal6P(b1-4)GlcNAc = target: Gal6P(b1-4)GlcNAc
# Summary of the method: as §1
# GalNAc(b1-3)GalNAc = target: GalNAc(b1-3)GalNAc
# Summary of the method: as §1
# [22] = target: GalNAc(b1-4)GlcNAc(b1-3)GalNAc(b1-4)GlcNAc
# Summary of the method: as §1
# GalNAc3S(b1-4)GlcNAc3S = target: GalNAc3S(b1-4)GlcNAc3S
# Summary of the method: as §1
# [23] = target: GalNAc3S(b1-4)[Fuc(a1-3)]GlcNAc
# Summary of the method: as §1
# [24] = target: GlcNAc(a1-6)Gal(b1-4)GlcNAc
# Summary of the method: as §1
# [25] = target: GlcNAc(b1-4)GlcNAc(b1-4)GlcNAc
# Summary of the method: as §1
# [26] = target: GlcNAc(b1-4)GlcNAc(b1-4)GlcNAc(b1-4)GlcNAc(b1-4)GlcNAc
# Summary of the method: as §1
# [27] = target: GlcNAc6S(b1-3)Gal(b1-4)GlcNAc
# Summary of the method: as §1
# MurNAc(b1-4)GlcNAc = target: MurNAc(b1-4)GlcNAc
# Summary of the method: as §1
# [28] = target: Neu5Ac(a2-3)Gal(b1-3)GalNAc(b1-3)Gal(a1-4)Gal(b1-4)Glc
# Summary of the method: as §1
# [29] = target: Neu5Ac(a2-3)Gal(b1-4)GlcNAc(b1-2)Man(a1-3)[Neu5Ac(a2-3)Gal(b1-4)GlcNAc(b1-2)Man(a1-6)]Man(b1-4)GlcNAc(b1-4)[Fuc(a1-6)]GlcNAc
# Summary of the method: as §1
# [30] = target: Neu5Ac(a2-6)Gal(b1-4)GlcNAc(b1-2)Man(a1-3)[Neu5Ac(a2-3)Gal(b1-4)GlcNAc(b1-2)Man(a1-6)]Man(b1-4)GlcNAc(b1-4)GlcNAc
# Summary of the method: as §1
# [31] = target: Neu5Ac(a2-6)Gal(b1-4)GlcNAc(b1-2)Man(a1-3)[Neu5Ac(a2-6)Gal(b1-4)GlcNAc(b1-2)Man(a1-6)]Man(b1-4)GlcNAc(b1-4)[Fuc(a1-6)]GlcNAc
# Summary of the method: as §1
# [32] = target: Neu5Ac(a2-6)Gal(b1-4)GlcNAc(b1-3)Gal(b1-4)GlcNAc(b1-3)GalNAc
# Summary of the method: as §1
# [33] = target: Neu5Ac(a2-6)Gal(b1-4)GlcNAc(b1-3)[Neu5Ac(a2-6)Gal(b1-4)GlcNAc(b1-6)]GalNAc
# Summary of the method: as §1
# [34] = target: Neu5Ac(a2-6)Gal(b1-4)GlcNAc6S
# Summary of the method: as §1
# [35] = target: Neu5Ac(a2-6)GalNAc(b1-4)GlcNAc
# Summary of the method: as §1
# [36] = target: Neu5Ac(a2-8)Neu5Ac(a2-8)Neu5Ac(a2-3)Gal(b1-4)Glc
# Summary of the method: as §1
# [37] = target: Neu5Ac(a2-8)Neu5Ac(a2-8)Neu5Ac(a2-3)[GalNAc(b1-4)]Gal(b1-4)Glc
# Summary of the method: as §1
binder,measurement,setting,value
B1,glycan array binding signal (z-score),[1],-0.257
same,glycan array binding signal (z-score),[2],-0.099
same,glycan array binding signal (z-score),[3],-0.247
same,glycan array binding signal (z-score),[4],-0.259
same,glycan array binding signal (z-score),[5],-0.266
same,glycan array binding signal (z-score),[6],-0.251
same,glycan array binding signal (z-score),[7],-0.247
same,glycan array binding signal (z-score),[8],-0.255
same,glycan array binding signal (z-score),Gal(a1-3)Gal(b1-4)GlcNAc,-0.264
same,glycan array binding signal (z-score),Gal(a1-4)Gal(b1-4)GlcNAc,-0.289
same,glycan array binding signal (z-score),Gal(b1-3)Gal(b1-4)GlcNAc,-0.255
same,glycan array binding signal (z-score),Gal(b1-3)GalNAc,-0.256
same,glycan array binding signal (z-score),[9],-0.201
same,glycan array binding signal (z-score),[10],3.81
same,glycan array binding signal (z-score),[11],3.46
same,glycan array binding signal (z-score),[12],3.65
same,glycan array binding signal (z-score),[13],-0.267
same,glycan array binding signal (z-score),Gal(b1-4)Glc,-0.244
same,glycan array binding signal (z-score),[14],12.2
same,glycan array binding signal (z-score),[15],-0.001
same,glycan array binding signal (z-score),[16],3.95
same,glycan array binding signal (z-score),[17],3.9
same,glycan array binding signal (z-score),[18],3.84
same,glycan array binding signal (z-score),[19],4.36
same,glycan array binding signal (z-score),[20],3.94
same,glycan array binding signal (z-score),[21],4.48
same,glycan array binding signal (z-score),Gal3S(b1-3)GlcNAc,-0.276
same,glycan array binding signal (z-score),Gal6P(b1-4)GlcNAc,-0.218
same,glycan array binding signal (z-score),GalNAc(b1-3)GalNAc,-0.254
same,glycan array binding signal (z-score),[22],3.89
same,glycan array binding signal (z-score),GalNAc3S(b1-4)GlcNAc3S,-0.255
same,glycan array binding signal (z-score),[23],-0.254
same,glycan array binding signal (z-score),[24],6.07
same,glycan array binding signal (z-score),[25],-0.248
same,glycan array binding signal (z-score),[26],-0.246
same,glycan array binding signal (z-score),[27],0.055
same,glycan array binding signal (z-score),MurNAc(b1-4)GlcNAc,-0.259
same,glycan array binding signal (z-score),[28],-0.241
same,glycan array binding signal (z-score),[29],-0.215
same,glycan array binding signal (z-score),[30],-0.261
same,glycan array binding signal (z-score),[31],-0.223
same,glycan array binding signal (z-score),[32],-0.261
same,glycan array binding signal (z-score),[33],-0.255
same,glycan array binding signal (z-score),[34],-0.289
same,glycan array binding signal (z-score),[35],-0.301
same,glycan array binding signal (z-score),[36],-0.272
same,glycan array binding signal (z-score),[37],-0.234
